BAZ2B block – blocks human BAZ2B. AlphaScreen BAZ2B-H3K14Ac peptide displacement. Potency, µM (doses to about 114 µM), actives largely listed as inhibitors. hit rate 4.4% among 360,000. AID 504333; note: nearly all actives have a fitted effect of over 60% in size
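AlphaScreen displacement: compounds (up to 110uM) incubated 30 min at room temperature with a preformed 50 nM BAZ2B/50 nM biotinylated H3K14Ac peptide complex in PBS pH 7.4 with Tween-20. Donor and acceptor beads at 10 ug/mL final added, 20 min light-protected before reading.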
HP1b chromo inh – blocks HP1-beta chromodomain binding to methylated histone tails. AID 540317. AlphaScreen HP1-beta / biotin-H3K9me3 peptide binding. Potency, µM (top dose mostly 114 µM), usual class: inhibitors. hit rate 0.56% among 390,000; note: nearly all actives have a fitted effect of over 70% in size
Target sequence (P83916 whole entry, looked up): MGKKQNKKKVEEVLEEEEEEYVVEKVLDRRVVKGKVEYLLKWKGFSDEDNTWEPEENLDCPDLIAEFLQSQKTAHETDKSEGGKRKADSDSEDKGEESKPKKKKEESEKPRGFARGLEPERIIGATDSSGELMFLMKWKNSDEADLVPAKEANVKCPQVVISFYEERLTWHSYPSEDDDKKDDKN
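Compound inhibition of the preformed complex between 50 nM HP1-beta and 50 nM biotinylated H3K9me3 peptide was read by AlphaScreen. Buffer was PBS pH 7.4 with 0.01% Tween-20. Incubations ran 30 min at room temperature, with 10 ug/mL donor/acceptor beads.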
Sfp inh – Sfp phosphopantetheinyl transferase inhibition; Potency, µM, most hits filed as inhibitors; hit rate 3.5% among 310,000; Biochemical Sfp PPTase activity, qHTS; AID 1490; Q9F4F7;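 note: the enzyme is Sfp with the accession as filed and its product quenches rhodamine fluorescence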
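Step 1, compound plus 15 nM Sfp-PPTase, 15 min, room temperature. Step 2, add rhodamine-CoA (5 uM) and BHQ-2-YbbR (12.5 uM). Step 3, read 525/598 nm fluorescence at 0 and 30 min.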
JMJD2A Tudor – blocks the human JMJD2A Tudor domain; O75164; AID 504339; hit rate 4.4% among 390,000; Potency, µM (doses to about 114 µM), most hits filed as inhibitors; AlphaScreen JMJD2A-Tudor / H3K4me3 peptide binding; note: nearly all actives have a fitted effect of over 50% in size
G9a block – blocks human histone lysine methyltransferase G9a. AID 504332. Q96KQ7. Potency, µM (highest dose often 102 µM), usual class: inhibitors. hit rate 8.8% among 350,000. G9a H3K9 monomethylation, AlphaScreen, 2 h; note: nearly all actives have a fitted effect of over 75% in size
Target sequence (Q96KQ7 913-1193 limits assumed): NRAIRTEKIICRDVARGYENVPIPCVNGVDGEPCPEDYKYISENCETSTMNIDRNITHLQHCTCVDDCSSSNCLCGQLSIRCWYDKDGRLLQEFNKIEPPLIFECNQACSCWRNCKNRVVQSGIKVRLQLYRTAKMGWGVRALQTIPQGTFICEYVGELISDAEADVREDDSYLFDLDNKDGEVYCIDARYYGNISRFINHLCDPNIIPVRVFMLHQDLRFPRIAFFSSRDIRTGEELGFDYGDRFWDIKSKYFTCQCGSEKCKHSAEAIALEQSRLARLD
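Step 1: enzyme (final 20 nM) with compound, 15 min RT. Step 2: substrate peptide 500 nM and SAM 20 uM, 2 h RT. Step 3: anti-H3K9me1 antibody and AlphaScreen beads, 10 min, then plate read.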
Hits are given with their value; i = inactive; ? = inconclusive; nt = no result given; [ ] = dose if it differs, or a comment. Compounds with a hit are over-represented: about 12% of the library has one in this group of screens. Calls come from the whole dose curve; as a rule, active = well fitted curve in the direction sought with a large enough effect; inconclusive = small, poorly fitted or top-dose-only effect, or another doubt; inactive = no such curve, though single readings can be large; an effect the other way counts as inactive or inconclusive.

SMILES	BAZ2B block	HP1b chromo inh	Sfp inh	JMJD2A Tudor	G9a block
Cc1ccc(S(=O)(=O)N(C(=O)c2ccncc2)c2ccc(OC(=O)c3ccncc3)c3ccccc23)cc1	i	i	25µM	40µM	8.9µM
COc1cc(NC(=O)CCN2CC(C)OC(C)C2)cc(OC)c1 (configuration not stated)	i	i	i	i	i
COc1ccc(C(=O)COC(=O)c2ccccn2)cc1OC	?	i	nt	i	?
O=[N+]([O-])c1ccccc1CN1CCN(S(=O)(=O)Cc2ccccc2)CC1	45µM	?	?	0.79µM	nt
S=c1[nH]c2ccccc2s1	nt	nt	i	nt	11.2µM
COC(=O)c1sc(N2C(=O)C(O)=C(C(=O)c3ccc(C)o3)C2c2ccc(F)cc2)nc1C (configuration not stated)	i	i	?	i	12.6µM
CCN(CC)S(=O)(=O)c1cccc(NC(=O)C2CC(=O)N(c3ccc4c(c3)OCCO4)C2)c1 (configuration not stated)	i	i	nt	i	50µM
CCNS(=O)(=O)c1ccc(OCCNS(C)(=O)=O)cc1	i	i	i	89µM	i
COC(=O)C1=C(C)N(CCC2=CCCCC2)C(=O)C1	i	i	i	50µM	i[12.7 µM]
CCC(=O)OC1C(N(C)C)CC(C)O[C@H]1O[C@H]1[C@H](C)[C@@H](O[C@H]2CC(OC)[C@@H](O)C(C)O2)[C@H](C)C(=O)O[C@@H](CC)[C@](C)(O)[C@@H](O)[C@H](C)C(=O)[C@@H](C)C[C@]1(C)O (some centres not stated)	nt	nt	i	nt	i[12.7 µM]
Cn1c2c(c(=O)n(C)c1=O)[C@@]1(C(=O)Nc3ccccc31)C(C#N)=C(N)O2	i	i	i	i	45µM
Cc1c([N+](=O)[O-])cc(C(=O)Oc2ccc(Br)cc2C(=S)N2CCCCC2)cc1[N+](=O)[O-]	?	i	i	?	8.91µM
O=C(Nc1nnc(-c2ccco2)o1)C1CCCCC1	?	i	i	89µM	?
Cc1nc(SCC(=O)N2CCN(C(=O)c3cccs3)CC2)c2c(C)c(C)sc2n1	i	i	nt	i	18µM
COc1ccccc1/C=C1/SC(=S)N(C(C)C(=O)NC2C=CS(=O)(=O)C2)C1=O (configuration not stated)	i	i	i	i	44.7µM
CC(=O)Nc1ccc(C)cc1-c1nc2ccccc2n(CC(=O)Nc2cc(Cl)ccc2C)c1=O	?	i	nt	i	i
OC(COc1ccccc1Br)CN1CCNCC1 (configuration not stated)	i	i	i	i	?
Cc1c(NC(=O)c2cc(-c3ccccc3)on2)c(=O)n(-c2ccccc2)n1C	i	i	i	100µM	i
O=C(Oc1ccc(-c2cnc3ccccc3n2)cc1)c1cc([N+](=O)[O-])ccc1Cl	i	i	i	i	28.2µM
COc1ccc(NC(=O)N2CCc3ccccc3C2)cc1	i	i	i	i	i
O=C(O)C(Oc1ccc2ccc(=O)oc2c1)c1ccccc1 (configuration not stated)	nt	nt	i	nt	nt
Cc1c2oc3c(C)ccc(C(=O)N[C@@H]4C(=O)N[C@H](C(C)C)C(=O)N5CCC[C@H]5C(=O)N(C)CC(=O)N(C)[C@@H](C(C)C)C(=O)O[C@@H]4C)c3nc-2c(C(=O)N[C@@H]2C(=O)N[C@H](C(C)C)C(=O)N3CCC[C@H]3C(=O)N(C)CC(=O)N(C)[C@@H](C(C)C)C(=O)O[C@@H]2C)c(N)c1=O	nt	nt	i	nt	11µM
C=CCc1ccccc1OCCNCCCOC	i	i	i	2.5µM	8.9µM
CNCc1ccccc1Sc1ccc(O)c(O)c1	?	?	?	79µM	13µM
Cc1oc(-c2cccc(Br)c2)nc1Cn1c(SCc2cccc(F)c2)nc2cccnc21	i	i	nt	?	i
SMILES	BAZ2B block	HP1b chromo inh	Sfp inh	JMJD2A Tudor	G9a block
O=C(CNC(=O)c1cccc(-n2cnnn2)c1)Nc1ccc(F)c(F)c1	i	i	nt	89.1µM	?
Cc1ccccc1OCC(=O)Nc1ccc(OCc2cc(=O)n3ccsc3n2)cc1	i	i	nt	i	i
CCN(CC)CCOC(=O)CCc1cccc2ccccc12	?	i	i	28µM	7.9µM
COc1ccc(-c2ccc(CCC(=O)O)n2-c2ccccc2C(F)(F)F)cc1	?	i	nt	?	?
O=C(NN1S(=O)(=O)c2ccccc2S1(=O)=O)c1ccc(Br)cc1	50µM	i	?	i	?
c1ccc(NCCc2ccccn2)cc1	nt	i	nt	i	nt
O=C(CSc1ccccc1C(=O)N1CCCCC1)NCC1CCCCC1	i	i	i	i	i
CCN(CC)c1ccc(NC(=O)COc2ccc(N(C)S(=O)(=O)c3cccs3)cc2)cc1	10µM	i	?	?	7.94µM

High-throughput results from PubChem.
